Experimental data reported in PubChem BioAssay (NCI).
Compounds without any hit were thinned out: in the full panel of roughly 79,000, 15% have a hit. Cut-off read from the data, not from the text of the source: active = growth inhibition above about 70%; inactive = the rest. Where a SMILES comes first, the peptide text is derived from it. The star is where a group is joined. Boc = CC(C)(C)OC(=O)*

Legend:
[1] = NCI Yeast Anticancer Drug Screen. Data for the rad50 strain (AID 155);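 note: 0% = growth of vehicle-only cultures of the same strain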; conditions: S. cerevisiae rad50 strain growth inhibition; at 50.0 µM; hits give high values
How it was run: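 Vehicle-treated cultures provide the reference for the growth inhibition reported for compound-exposed, repair-deficient yeast.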

[2] = NCI Yeast Anticancer Drug Screen. Data for the mec2-1 strain (AID 157); conditions: S. cerevisiae mec2-1 strain, at 50.0 µM, hits give high values
How it was run: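 Readout is yeast growth inhibition, normalised to vehicle-treated controls, in the mec2-1 strain exposed to compound.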

[3] = NCI Yeast Anticancer Drug Screen. Data for the sgs1 mgt1 strain (AID 161);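 note: 0% = growth of cultures given vehicle only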; conditions: S. cerevisiae sgs1 mgt1 strain, at 50.0 µM, hits give high values
How it was run: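 Percent growth inhibition was derived by comparing compound-exposed mutant yeast with vehicle-exposed cultures. The strain carries alterations in DNA damage repair.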

[4] = NCI Yeast Anticancer Drug Screen. Data for the cln2 rad14 strain (AID 165);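 note: 0% = growth equal to vehicle treated cultures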; conditions: S. cerevisiae cln2 rad14 strain, at 50.0 µM, hits give high values
How it was run: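 Relative to vehicle controls, growth inhibition of compound-treated cln2 rad14 yeast was recorded.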

[5] = NCI Yeast Anticancer Drug Screen. Data for the bub3 strain (AID 167); conditions: S. cerevisiae bub3 mutant strain, at 50.0 µM, hits give high values
How it was run: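 Mutant yeast screening strain plus compound; vehicle-treated cultures serve as the 0% inhibition reference.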

[6] = NCI Yeast Anticancer Drug Screen. Data for the mlh1 rad18 strain (AID 175); conditions: S. cerevisiae mlh1 rad18 strain growth inhibition; at 50.0 µM; hits give high values
How it was run: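 Test agents were incubated with a yeast strain of defined genotype (DNA damage repair defect). Inhibition of growth was derived by comparison with vehicle-exposed cultures.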

Measured: growth inhibition

OCC(O)C(O)C(O)c1nn(-c2ccccc2)c2nc3ccccc3nc12 (stereo not given)
inactive: [1] 3.6% | [2] 1.3% | [3] 3.4% | [4] 7.15% | [5] 11.3% | [6] 17.2%

Cc1ccc(S(=O)(=O)c2ccc(C(=O)O)cc2)cc1
inactive: [1] 8.1% | [2] 10.4% | [3] 10.8% | [4] -6.05% | [5] 4.05% | [6] 17%

O=C1NC(CO)C(=O)NC1CO (stereo not given)
inactive: [1] 3.7% | [2] -4.4% | [3] -12.2% | [4] -2.75% | [5] 0.25% | [6] -4.8%

Cc1nc(=S)[nH][nH]1
inactive: [1] -0.75% | [2] 16.9% | [3] 6.15% | [4] 3.5% | [5] 8.15% | [6] 1%

CCOc1nc(C)cc(C(=O)OC)c1C#N
inactive: [1] 18.4% | [2] 15.7% | [3] 19.6% | [4] 17.4% | [5] 0.3% | [6] 2%

Cc1ccccc1C(=O)OCCBr
inactive: [1] 10.3% | [2] -6.2% | [3] 4.15% | [4] -27.1% | [5] 8.2% | [6] 2.9%

Cc1ccc(NC(=O)CC#N)c(C)c1
inactive: [1] -11.8% | [2] -10.2% | [3] -17.9% | [4] -40.9% | [5] -0.7% | [6] 4%

CCOC(=O)CN1CC(C2=C(O)CN(CC(=O)OCC)C2=O)=CC1=O
inactive: [1] 0.75% | [2] 9.7% | [3] -12.6% | [4] 29.1% | [5] 9.55% | [6] -27%

O=C(Cl)/C=C/c1ccccc1
inactive: [1] 37.1% | [2] 15.5% | [3] 27.9% | [4] -29.1% | [5] 23.9% | [6] 34.9%

CN(C)c1ccc(/C=C2/CC(=O)N(c3ccccc3)C2=O)cc1
inactive: [1] 16.3% | [2] 1.15% | [3] 25.1% | [4] -35.3% | [5] -0.9% | [6] 15.6%

CC(C)=C1C(=O)C[C@]2(C)C[C@H]3O[C@]3(C)CC[C@@H]3O[C@@]3(C)CC[C@@H]12
inactive: [1] 0.3% | [2] -8.05% | [3] 12.6% | [4] 14.1% | [5] -1.65% | [6] -66.5%

CC(NC(=O)CNP(=O)(c1ccccc1)c1ccccc1)C(=O)NC(Cc1ccccc1)C(=O)OCc1ccccc1 (stereo not given)
inactive: [1] 9.8% | [2] 4.3% | [3] 20.1% | [4] -4.5% | [5] -9.55% | [6] 30.1%

O=C1OCC(Cc2ccc3c(c2)OCO3)[C@H]1Cc1ccc(O)cc1 (stereo not given in full)
inactive: [1] 1.45% | [2] -18% | [3] 17.6% | [4] 21.9% | [5] 19.3% | [6] -5.9%

CCN(CC)CCOC(=O)Cc1cccc2c(=O)cc(-c3ccc(OC)cc3)oc12
inactive: [1] 50.4% | [2] -9.95% | [3] -12.4% | [4] 8.9% | [5] -10.2% | [6] -45.4%

CN(CC(=O)c1ccc(Cl)cc1)Cc1ccccc1
inactive: [1] -1.45% | [2] -8.8% | [3] 3.4% | [4] -25.3% | [5] 0.9% | [6] -3.5%

N#Cc1c(-c2ccc(Cl)cc2)cn2c1[nH]c(=O)c1cc(Br)ccc12
inactive: [1] 6.45% | [2] 0.95% | [3] -18.4% | [4] -12.6% | [5] -3.4% | [6] 14.4%

Cn1nc(NC(=O)c2cc(N)nn2C)cc1C(=O)Nc1ccc2cc(S(=O)(=O)O)cc(S(=O)(=O)O)c2c1
inactive: [1] -14.1% | [2] -16.7% | [3] -10.3% | [4] 7.65% | [5] 13.7% | [6] -3%

CCCCCCCCCCCCCCCCCCCCCCCCSC(=N)N
inactive: [1] 10.6% | [2] 0.15% | [3] 16.5% | [4] 26.4% | [5] -6.15% | [6] 12.9%

O=[N+]([O-])c1ccc2oc(=Nc3ccccc3)c(Nc3ccccc3)nc2c1
inactive: [1] -21.4% | [2] 11.4% | [3] -18.6% | [4] 15.9% | [5] 6.75% | [6] 6.25%

OCC1OC2OC(c3ccccc3)(c3ccc(OCc4ccccc4)nc3OCc3ccccc3)OC2C1O (stereo not given)
inactive: [1] 25.9% | [2] 2.6% | [3] 0.6% | [4] 14.8% | [5] -10.4% | [6] 2.8%

O=C(O)CCC(=O)C(Cc1ccccc1)NC(=O)c1ccccc1 (stereo not given)
inactive: [1] -14.4% | [2] -16.6% | [3] -10.1% | [4] -4.05% | [5] 6.1% | [6] -10.4%

CCS(=O)(=O)N(CC(=O)O)Cc1ccccc1
inactive: [1] -4.95% | [2] 7.3% | [3] -13.4% | [4] 0.95% | [5] 6.8% | [6] 0.65%

CN(C)Cc1ccc2ccccc2c1CC(O)(c1ccccc1)c1ccccc1
inactive: [1] 26.3% | [2] -2.05% | [3] 9.55% | [4] 2.25% | [5] 0.85% | [6] 7.35%

O=S1(=O)OCCOS(=O)(=O)C1(I)I
inactive: [1] 11.7% | [2] -26.2% | [3] -2.35% | [4] 11.4% | [5] -9.7% | [6] 16.2%

COC(=O)C1CC(c2ccc(Cl)cc2)=NO1 (stereo not given)
inactive: [1] 36.4% | [2] 8.25% | [3] 8.5% | [4] 5.3% | [5] 1.5% | [6] 47.1%

OCC12CCCC(OC1)O2 (stereo not given)
inactive: [1] -8.6% | [2] -14.7% | [3] -25.9% | [4] 0.2% | [5] 13.8% | [6] -4.65%

Cn1c(=O)c(Br)cc2ccccc21
inactive: [1] 10.2% | [2] 13.9% | [3] 21.3% | [4] 8.45% | [5] 9.1% | [6] 33.5%

CCCCCCCCCCCCCCCCCCCCCCCCCC
inactive: [1] -11.4% | [2] -2.55% | [3] -19.2% | [4] 19.9% | [5] -0.05% | [6] 5.6%

Cc1ccc2c(c1)C(=O)/C(=N/Nc1ccc(Cl)cc1)CCO2
inactive: [1] 7.65% | [2] -16.1% | [3] 6.2% | [4] -2% | [5] 6.8% | [6] 4.65%

CC(=O)Nc1ncc(Br)s1
inactive: [1] 6.75% | [2] 6.05% | [3] -18.4% | [4] -13.8% | [5] -9.4% | [6] 5.3%

CCC1=C(C(C)=O)[C@@H]2CCCCC(C(=O)OC)[C@@H]2C1=O (stereo not given in full)
inactive: [1] -38.7% | [2] -20.3% | [3] -20.8% | [4] 19.7% | [5] 8.65% | [6] -3.7%

O=C(O)C(Cl)(c1ccccc1)c1ccccc1
inactive: [1] -6.5% | [2] -13% | [3] 7.5% | [4] -19.9% | [5] 3.55% | [6] -12.8%

COC(=O)CNC(=O)C(CC(C)C)NC(=O)C(CC(C)C)NC(=O)OC(C)(C)C (stereo not drawn) (Boc-Leu-Leu-Gly-OMe; configuration not given here)
inactive: [1] 42.2% | [2] 1.65% | [3] 32.1% | [4] 10.5% | [5] -0.6% | [6] 15.8%

Cc1ccc(S(=O)(=O)CN2CCC(=O)c3ccccc32)cc1
inactive: [1] 20.4% | [2] 12.6% | [3] -6.4% | [4] 11.4% | [5] 15.4% | [6] 0.25%

COc1cc2c(cc1OC)C1=Cc3cc(OC)c(OC)cc3C(C)N1C=C2 (stereo not given)
inactive: [1] 6.15% | [2] -6.3% | [3] -26.6% | [4] -18.6% | [5] -23.9% | [6] -16.7%

OCc1ccccc1C(c1ccc(O)cc1)c1ccc(O)cc1
inactive: [1] 26.3% | [2] -7.9% | [3] 28.9% | [4] 18% | [5] 12.7% | [6] 5.15%

O=S(=O)(CSc1ccccc1)c1ccccc1
inactive: [1] -21.9% | [2] -33.1% | [3] -16.6% | [4] -8.35% | [5] -25.6% | [6] -39.1%

CC12CCCC=C1C(C)(C)C(O)CC2 (stereo not given)
inactive: [1] 3.45% | [2] 1.7% | [3] 2.95% | [4] 7.3% | [5] -26.8% | [6] 0.8%

Cn1c(=O)sc2ccccc21
inactive: [1] 19.4% | [2] -18.2% | [3] 14.3% | [4] 15.1% | [5] -8.8% | [6] 25.6%

Cc1ccc(S(=O)(=O)/C(C#N)=C\N2CC(=O)NC2=S)cc1
inactive: [1] -20.1% | [2] -21.1% | [3] -23.2% | [4] -10.3% | [5] -13.9% | [6] -25.6%
